Test results reported in PubChem BioAssay (NCATS).
Unmarked numbers belong to inactive results. Inconclusive results are not listed. Calls of active or inactive are those of the source. Unless noted, the call rests on the fitted dose curve; in most records, active means well fitted curve in either direction with a large enough effect (not every such curve was filed as active); inconclusive means small, poorly fitted or top-dose-only effect, or another doubt; inactive means flat fitted curve, though single readings scatter.

What was measured:
[1] = molecular target: Lysosomal acid glucosylceramidase (Homo sapiens) (UniProt P04062); assay: Glucocerebrosidase-p2 (AID 348; in the data active means potency below about 10 µM; further: potency means the concentration at half of the fitted maximal effect); conditions: purified GBA, blue fluorogenic substrate, 40 min
Sequence of Lysosomal acid glucosylceramidase (Homo sapiens) (P04062 whole entry, looked up): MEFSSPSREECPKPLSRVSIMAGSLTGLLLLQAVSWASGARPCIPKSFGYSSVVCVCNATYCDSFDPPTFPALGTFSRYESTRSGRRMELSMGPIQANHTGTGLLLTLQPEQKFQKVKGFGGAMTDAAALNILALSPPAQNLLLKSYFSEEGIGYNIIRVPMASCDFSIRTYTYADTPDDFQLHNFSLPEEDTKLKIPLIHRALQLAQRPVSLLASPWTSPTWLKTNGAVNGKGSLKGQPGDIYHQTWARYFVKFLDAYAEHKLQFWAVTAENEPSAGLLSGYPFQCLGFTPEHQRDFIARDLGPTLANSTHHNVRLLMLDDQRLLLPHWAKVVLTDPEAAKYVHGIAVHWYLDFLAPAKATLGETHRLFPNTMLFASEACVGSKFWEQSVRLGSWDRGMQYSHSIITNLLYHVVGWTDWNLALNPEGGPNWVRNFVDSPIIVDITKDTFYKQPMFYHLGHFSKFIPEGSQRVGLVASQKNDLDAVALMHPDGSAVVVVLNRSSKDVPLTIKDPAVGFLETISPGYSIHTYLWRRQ
How it was run: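 Compounds titrated from 0.6 nM upwards against 0.2 nM enzyme in pH 5.9 citric acid/KH2PO4, taurocholate, tween-20; blue fluorogenic substrate 80 uM, 40 min room temperature, stopped and read Ex 365/Em 440 for AC50.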

[2] = AP1 Signaling Pathway (AID 357); conditions: ME-180 AP-1-bla reporter, EGF-induced, beta-lactamase ratio, 5 h; at 7.69 µM (top of the series) unless noted; further: on the % scale 0 is the no-effect control and ±100 the full control effect
How it was run: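 ME-180 cells with beta-lactamase reporter under AP-1 response element, stimulated with EC50 EGF; compounds tested in titration series, 5 h at 37 °C. CCF4 substrate added 2.5 h at room temperature; 460/530 nm emission ratio gave %activity and AC50.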

[3] = Stat Signaling Pathway (AID 446); conditions: ME-180 SIE beta-lactamase reporter, IL-6 stimulated, 5 h; at 7.69 µM (top of the series) unless noted;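 further: ME-180 cervical cancer cells given 40 pM IL-6 alongside compound; SIE-controlled beta-lactamase reporter measured as 460/530 nm FRET emission ratio; on the % scale 0 is the no-effect control and ±100 the full control effect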
How it was run: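 Reporter line: ME-180 cervical carcinoma, SIE-beta-lactamase. Treatment: compound with 40 pM IL-6, 5 hrs, 37 C, in low-serum OPTI-MEM with 10 mM HEPES pH 7.3. Detection: 460/530 nm fluorescence.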

[4] = molecular target: Glucocorticoid receptor (Homo sapiens) (UniProt P04150); assay: GR-GFP Redistribution (AID 450;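 active means compounds whose dose series gives a full or clear partial fitted curve of increased nuclear translocation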; further: potency means the concentration at half of the fitted maximal effect); conditions: U2OS GR-GFP nuclear translocation, laser cytometry, 2 h
Sequence of Glucocorticoid receptor (Homo sapiens) (P04150 whole entry, looked up, the tested form may be a part): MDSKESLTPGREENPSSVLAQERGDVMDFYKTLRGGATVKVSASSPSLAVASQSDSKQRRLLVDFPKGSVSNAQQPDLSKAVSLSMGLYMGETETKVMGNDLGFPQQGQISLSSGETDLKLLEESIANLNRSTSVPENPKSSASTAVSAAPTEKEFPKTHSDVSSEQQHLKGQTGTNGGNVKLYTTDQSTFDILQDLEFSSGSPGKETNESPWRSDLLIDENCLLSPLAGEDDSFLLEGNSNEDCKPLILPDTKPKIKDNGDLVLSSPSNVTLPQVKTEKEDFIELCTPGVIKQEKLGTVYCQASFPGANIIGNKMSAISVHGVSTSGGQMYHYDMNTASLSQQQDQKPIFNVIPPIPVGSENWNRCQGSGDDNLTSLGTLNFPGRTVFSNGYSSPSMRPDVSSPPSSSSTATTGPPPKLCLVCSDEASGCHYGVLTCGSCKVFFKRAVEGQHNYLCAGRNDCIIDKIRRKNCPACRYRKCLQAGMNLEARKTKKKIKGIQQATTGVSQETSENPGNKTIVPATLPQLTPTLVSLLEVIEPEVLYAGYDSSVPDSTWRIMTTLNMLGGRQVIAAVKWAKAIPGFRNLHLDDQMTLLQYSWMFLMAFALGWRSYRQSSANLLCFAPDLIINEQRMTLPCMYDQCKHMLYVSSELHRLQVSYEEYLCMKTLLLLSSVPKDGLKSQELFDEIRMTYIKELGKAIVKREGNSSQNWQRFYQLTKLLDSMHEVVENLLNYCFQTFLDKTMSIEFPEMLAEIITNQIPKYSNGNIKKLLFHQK

[5] = molecular target: Glucocorticoid receptor (Homo sapiens) (UniProt P04150); assay: GR-EFC Redistribution (AID 451; calls by dose curve; further: potency means the concentration at half of the fitted maximal effect); conditions: CHO-K1 GR-EFC translocation, beta-gal luminescence, 2 h
How it was run: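 CHO-K1 cells expressing nuclear EA and GR-ED fragments of b-gal; compounds titrated up to 46 uM final, 2 h at 37 C. GR nuclear translocation read as complemented b-gal luminescence after 1 h RT detection.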

[6] = molecular target: 3',5'-cyclic-AMP phosphodiesterase 4B (Homo sapiens) (UniProt Q07343); assay: qHTS Assay for Inhibitors of PDE-IV (AID 607; active means well fitted activation curve with a large enough effect in the main read-out, with a control signal flat, not every such curve was filed as active; further: % of control where 0% means no effect); conditions: HEK293 ACTOne CNG channel cells, membrane potential fluorescence; series mostly up to 22.9 µM
Sequence of 3',5'-cyclic-AMP phosphodiesterase 4B (Homo sapiens) (Q07343 whole entry, looked up): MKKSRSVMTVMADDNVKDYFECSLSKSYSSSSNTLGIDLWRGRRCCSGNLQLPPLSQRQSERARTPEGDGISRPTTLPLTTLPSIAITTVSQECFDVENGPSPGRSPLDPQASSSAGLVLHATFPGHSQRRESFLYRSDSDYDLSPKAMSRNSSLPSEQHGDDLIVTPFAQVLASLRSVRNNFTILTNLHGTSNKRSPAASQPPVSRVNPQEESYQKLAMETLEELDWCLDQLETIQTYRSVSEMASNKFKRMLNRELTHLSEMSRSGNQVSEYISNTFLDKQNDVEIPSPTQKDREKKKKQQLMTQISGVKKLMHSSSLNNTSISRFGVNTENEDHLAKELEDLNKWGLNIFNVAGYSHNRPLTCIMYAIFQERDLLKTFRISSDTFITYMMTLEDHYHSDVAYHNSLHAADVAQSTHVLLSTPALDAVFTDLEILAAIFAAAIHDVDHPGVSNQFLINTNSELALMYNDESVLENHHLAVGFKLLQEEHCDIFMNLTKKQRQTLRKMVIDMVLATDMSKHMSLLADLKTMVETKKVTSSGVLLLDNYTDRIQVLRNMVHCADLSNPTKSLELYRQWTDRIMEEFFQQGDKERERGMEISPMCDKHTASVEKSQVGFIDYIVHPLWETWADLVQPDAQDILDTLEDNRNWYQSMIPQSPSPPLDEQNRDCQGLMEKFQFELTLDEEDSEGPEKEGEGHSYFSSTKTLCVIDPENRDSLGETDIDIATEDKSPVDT
How it was run: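 Cell-based read-out of cAMP via a modified cyclic nucleotide-gated channel and membrane potential dye (535/590 nm) in HEK293 cells expressing PDE4 endogenously. Compounds tested up to 22.9 uM final; 100 uM RO 20-1724 reference.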

[7] = molecular target: Cytochrome P450 1A2 (Homo sapiens) (UniProt P05177); assay: p450-cyp1a2 (AID 410; calls by dose curve; further: potency means the concentration at half of the fitted maximal effect); conditions: recombinant CYP1A2, luciferin-ME demethylation, luminescence; series mostly up to 11.4 µM
Sequence of Cytochrome P450 1A2 (Homo sapiens) (P05177 whole entry, looked up): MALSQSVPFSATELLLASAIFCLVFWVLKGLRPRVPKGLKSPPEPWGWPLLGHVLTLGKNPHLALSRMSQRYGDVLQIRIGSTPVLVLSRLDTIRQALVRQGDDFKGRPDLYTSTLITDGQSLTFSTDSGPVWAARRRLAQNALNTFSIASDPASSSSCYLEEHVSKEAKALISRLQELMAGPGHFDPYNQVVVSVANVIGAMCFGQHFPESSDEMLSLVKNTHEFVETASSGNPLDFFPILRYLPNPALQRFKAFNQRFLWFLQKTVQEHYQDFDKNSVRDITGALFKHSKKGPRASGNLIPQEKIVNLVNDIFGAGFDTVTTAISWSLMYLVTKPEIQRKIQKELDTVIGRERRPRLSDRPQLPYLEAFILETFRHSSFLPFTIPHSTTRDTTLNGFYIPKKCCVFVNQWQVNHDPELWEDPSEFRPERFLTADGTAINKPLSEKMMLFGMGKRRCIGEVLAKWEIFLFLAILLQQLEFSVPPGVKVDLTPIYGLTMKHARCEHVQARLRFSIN
How it was run: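 20nM CYP1A2 with 100uM Luciferin-ME (at Km) in 100mM KPO4; compound preincubated 10 min, NADPH regeneration added, 60 min at room temperature. Luciferin quantified by luminescence after detection reagent; normalized to 57 uM furafylline.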

[8] = NFAT Signaling Pathway (AID 444); conditions: Jurkat NFAT-bla M1, carbachol, beta-lactamase ratio, 5 h; at 7.69 µM (top of the series) unless noted;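 further: carbachol stimulus at about its EC50 of 1 µM final; on the % scale 0 is the no-effect control and ±100 the full control effect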
How it was run: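 Jurkat cells with NFAT-driven β-lactamase reporter and co-expressed M1 receptor, stimulated with carbachol (final 1 uM, ~EC50), compound titration, 5 h at 37 °C. CCF4 loaded 1 h at RT; 460/530 nm ratio gave %activity and AC50.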

[9] = molecular target: Mitogen-activated protein kinase 10 (Mus musculus) (UniProt Q61831); assay: JNK3 AlphaScreen Assay (AID 530); conditions: JNK3 lysate, c-Jun phosphorylation; series mostly up to 11.4 µM;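 further: kinase came from lysate of stimulated human HepG2 cells; signal reports phosphorylation of biotinylated GST-cJun 1-79 at Ser73 with 10 µM ATP; on the % scale 0 is the no-effect control and ±100 the full control effect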
How it was run: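 Pre-activated (IL-1β/TNFα) JNK3 in HepG2 lysates phosphorylates biotin-GST-cJun(1-79), 10 uM ATP; anti-phospho-cJun(Ser73) AlphaScreen read at room temperature, pH 7.6 Tris buffer. Compounds pre-incubated 15 min as titrations.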

[10] = molecular target: Cytochrome P450 3A4 (Homo sapiens) (UniProt P08684); assay: qHTS Assay for Activators of Cytochrome P450 3A4 (AID 885; active means well fitted activation curve with a large enough effect; further: nearly all actives have a fitted effect of over 65% in size); conditions: recombinant CYP3A4, Luciferin-PPXE luminescence, 60 min; series mostly up to 11.4 µM
Sequence of Cytochrome P450 3A4 (Homo sapiens) (P08684 whole entry, looked up): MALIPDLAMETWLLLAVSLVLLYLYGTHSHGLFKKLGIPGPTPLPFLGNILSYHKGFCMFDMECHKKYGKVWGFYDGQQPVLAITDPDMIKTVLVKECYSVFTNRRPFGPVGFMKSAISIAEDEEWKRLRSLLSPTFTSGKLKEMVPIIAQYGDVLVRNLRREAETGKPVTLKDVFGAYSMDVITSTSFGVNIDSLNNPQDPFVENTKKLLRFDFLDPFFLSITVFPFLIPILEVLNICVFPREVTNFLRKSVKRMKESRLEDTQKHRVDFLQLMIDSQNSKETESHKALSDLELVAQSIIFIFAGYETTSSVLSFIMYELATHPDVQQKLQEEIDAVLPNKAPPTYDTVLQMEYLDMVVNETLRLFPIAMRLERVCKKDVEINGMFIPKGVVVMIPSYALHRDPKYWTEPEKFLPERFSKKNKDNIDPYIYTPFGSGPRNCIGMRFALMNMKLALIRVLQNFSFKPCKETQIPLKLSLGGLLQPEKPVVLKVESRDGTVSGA
How it was run: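 Signal was normalized against complete inhibition by 57 uM ketoconazole. The reaction used 20nM CYP3A4 with 25uM Luciferin-PPXE, 10-min compound preincubation and a 60-min NADPH-supported step at RT.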

[11] = qHTS Assay for Identification of Small Molecule Agonists for Hypoxia Response Element Signaling Pathway (AID 914; active means well fitted activation curve with a large enough effect in the signal ratio, with a control signal flat, not every such curve was filed as active; the % refers to the signal ratio; further: % of control where 0% means no effect); conditions: ME-180 (cervical carcinoma) HRE-bla reporter, beta-lactamase ratio, CoCl2, 17 h; activation: hits give high values
How it was run: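 AC50 values come from titration-series %Activity, taken as the 460/530nm ratio of CCF4 fluorescence (excitation 405nm). CellSensor HRE-bla ME-180 cells were treated 17 hours at 37 C with compound plus an EC50 level of CoCl2.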

Row | SMILES | Potency [1] [µM] | activity change, negative = inhibition [2] [%] | activity, negative = inhibition [3] [%] | Potency [4] [µM] | Potency [5] [µM] | Potency [6] | Potency [7] | activity change, negative = inhibition [8] [%] | Potency [9] | Potency [10] | activation [11] [%]
1 | O=C(O)c1cccc(N=Nc2c(S(=O)(=O)O)ccc3c2C(=O)c2ccccc2C3=O)c1O | > 11.4 | 9.86 | -9.02 | > 46 | > 9.22 | inactive | – | – | – | – | –
2 | O=C1Oc2ccccc2C(=O)/C1=C\N1C(=O)N/C(=C\c2ccccc2O)C1=O | > 11.4 | – | -25.4 | > 46 | > 9.22 | inactive | 0.316 µM (active) | -7.15 | inactive | inactive | –
3 | Cc1cc(Nc2ccc(N=Nc3ccc(O)c4ncccc34)cc2)nc(C)n1 | > 11.4 | 9.64 | – | > 46 | > 9.22 | inactive | – | – | inactive | – | –
4 | c1cc(CSc2ncnc3nc[nH]c23)ccn1 | > 11.4 | 10.4 | -2.3 | > 46 | – | inactive | – | – | inactive | – | -3.44
